# Measurements published in PubChem BioAssay (NCATS).
# Results filed as inconclusive are left out. Where a call stands in place of a potency, no number is given. A number with no mark means an inactive call. Active and inactive are the calls of the source. Unless noted, the call rests on the fitted dose curve; in most records, active means well fitted curve in the direction sought with a large enough effect; inconclusive means small, poorly fitted or top-dose-only effect, or another doubt; inactive means no such curve, though single readings can be large; an effect the other way counts as inactive or inconclusive.
# Columns and labels:
# NIH3T3 = assay: Cytotoxic Profiling of Annotated Libraries Using Quantitative High-Throughput Screening (AID 1296008); settings: Five cell lines viability, CellTiter-Glo ATP luminescence, 48-72 h; max response: stronger effect = lower value; further: nearly all actives have a fitted effect of over 60% in size; further: potency means the concentration at half of the fitted maximal effect
# How it was run: (§1)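 Compounds were pin-transferred onto cells and incubated 48 or 72 hr at 37 degree Celsius, 95% humidity. CellTiter-Glo was added, plates sat 10 min at room temperature, then ATP-coupled luminescence was imaged as the viability read-out.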
# C33A = assay: Primary qHTS to identify gynecologic anti-cancer compounds using libraries of approved drugs and bioactive compounds (AID 1345084); settings: Gynecologic cancer cell panel viability, ATPlite luminescence, 48 h; series mostly up to 57.5 µM; further: nearly all actives have a fitted effect of over 55% in size; further: potency means the concentration at half of the fitted maximal effect
# How it was run: (§2)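 Five-concentration response, 48 h; readout is ATP-driven luciferase luminescence.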
# CAOV3 = assay: as above; settings: Gynecologic cancer cell panel viability, ATPlite luminescence, 48 h; series mostly up to 57.5 µM
# How it was run: as §2
# Es-2 = assay: as above; settings: Gynecologic cancer cell panel viability, ATPlite luminescence, 48 h; series mostly up to 57.5 µM
# How it was run: as §2
# HeLa = assay: as above; settings: Gynecologic cancer cell panel viability, ATPlite luminescence, 48 h; series mostly up to 57.5 µM
# How it was run: as §2
# Hek293T = assay: as above; settings: Gynecologic cancer cell panel viability, ATPlite luminescence, 48 h, control line for the selectivity index; series mostly up to 57.5 µM
# How it was run: as §2
# PA-1 = assay: as above; settings: Gynecologic cancer cell panel viability, ATPlite luminescence, 48 h; series mostly up to 57.5 µM
# How it was run: as §2
# Tov-21-G = assay: as above; settings: Gynecologic cancer cell panel viability, ATPlite luminescence, 48 h; series mostly up to 57.5 µM
# How it was run: as §2
# Tov112D = assay: as above; settings: Gynecologic cancer cell panel viability, ATPlite luminescence, 48 h; series mostly up to 57.5 µM
# How it was run: as §2
# HEK293 = assay: Cytotoxic Profiling of Annotated Libraries Using Quantitative High-Throughput Screening (AID 1296008); settings: Five cell lines viability, CellTiter-Glo ATP luminescence, 48-72 h; max response: stronger effect = lower value; further: nearly all actives have a fitted effect of over 60% in size; further: potency means the concentration at half of the fitted maximal effect
# How it was run: as §1
# HACAT = assay: qHTS assay to identify novel small-molecules to repurpose for Merkel cell carcinoma treatment (AID 1296009); settings: MCC and control cell lines, CellTiter-Glo viability, 72 h; at 44.8 µM (top of the series) unless noted; further: nearly all actives have a fitted effect of over 60% in size
# How it was run: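 Luminescence from CellTiter-Glo, read 10 min after addition at room temperature, reported viability following a 72 hr, 37 degree celsius treatment with NPC or MIPE compounds in titration; values normalized to plate controls.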
# SKOV3 = assay: Primary qHTS to identify gynecologic anti-cancer compounds using libraries of approved drugs and bioactive compounds (AID 1345084); settings: Gynecologic cancer cell panel viability, ATPlite luminescence, 48 h; series mostly up to 57.5 µM; further: nearly all actives have a fitted effect of over 55% in size; further: potency means the concentration at half of the fitted maximal effect
# How it was run: as §2
# [1] = target: Cytochrome P450 2D6 (Homo sapiens) (UniProt P10635); assay: Cytochrome P450 family 2 subfamily D member 6 (CYP2D6) small molecule antagonists: luciferase biochemical (cell-free) qHTS assay (AID 1645840; active means well fitted curve in the direction sought with a large enough effect in the repeat runs; an effect the other way counts as inactive or inconclusive; further: nearly all actives have a fitted effect of over 55% in size; further: potency means the concentration at half of the fitted maximal effect)
# How it was run: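 P450-Glo CYP2D6 system: proluciferin substrate converted by enzyme to luciferin, read by luminescence proportional to activity. Enzyme-substrate mix with compound 10 min at room temperature, then NADPH regeneration 1 h before detection reagent.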
# [2] = Cytotoxicity counterscreen for inhibitors of SARS-CoV-2 cell entry (AID 1645845; calls by dose curve; further: nearly all actives have a fitted effect of over 50% in size)
# How it was run: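 After a 15 min room-temperature ATPLite 1step step, luminescence reflected ATP remaining in HEK293-ACE2 cells exposed to compound for 1 h plus 48 h at 37 C, with percent activity set by cell and no-cell controls.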
# [3] = Primary qHTS to identify inhibitors of SARS-CoV-2 cell entry (AID 1645846; calls by dose curve; further: nearly all actives have a fitted effect of over 45% in size); settings: activity change, negative = inhibition: at 57.1 µM (top of the series) unless noted
# How it was run: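 Entry measured by luciferase signal 48 h after adding SARS-CoV-2-S pseudotyped MLV particles to HEK293-ACE2 cells preincubated 1 h with compounds. Normalisation: bald particles and spike particles.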
# Sequence of Cytochrome P450 2D6 (Homo sapiens) (P10635 whole entry, looked up): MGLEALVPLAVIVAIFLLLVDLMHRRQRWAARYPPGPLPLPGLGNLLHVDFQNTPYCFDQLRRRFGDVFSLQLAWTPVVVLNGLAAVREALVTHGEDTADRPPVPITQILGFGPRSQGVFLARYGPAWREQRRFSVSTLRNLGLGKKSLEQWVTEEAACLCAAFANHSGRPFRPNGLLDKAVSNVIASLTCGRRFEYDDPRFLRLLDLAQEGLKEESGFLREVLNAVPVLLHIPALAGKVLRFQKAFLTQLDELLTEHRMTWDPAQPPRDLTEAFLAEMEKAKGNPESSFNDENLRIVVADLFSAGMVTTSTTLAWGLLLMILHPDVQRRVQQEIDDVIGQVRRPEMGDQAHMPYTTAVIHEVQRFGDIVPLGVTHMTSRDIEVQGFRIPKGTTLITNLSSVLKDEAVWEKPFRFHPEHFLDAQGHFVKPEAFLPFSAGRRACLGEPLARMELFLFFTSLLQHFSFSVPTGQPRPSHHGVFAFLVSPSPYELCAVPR
smiles,measurement,setting,value
C/C1=C/[C@@H](C)C/C=C/[C@H]2[C@@H]3O[C@]3(C)[C@@H](C)[C@H]3[C@H](Cc4c[nH]c5ccccc45)NC(=O)[C@]32C(=O)/C=C\C(=O)[C@@H]1O,Potency,NIH3T3,1590 nM (active)
same,Potency,C33A,inactive
same,Potency,CAOV3,inactive
same,Potency,Es-2,inactive
same,Potency,HeLa,inactive
same,Potency,Hek293T,inactive
same,Potency,PA-1,inactive
same,Potency,Tov-21-G,inactive
same,Potency,Tov112D,inactive
CC(C)C(=O)O[C@H]1[C@@H]2[C@H](C)C(=O)O[C@@H]2C[C@@H](C)[C@@H]2C=CC(=O)[C@]21C,Potency,HEK293,9040 nM (active)
same,Potency,CAOV3,inactive
same,Potency,Hek293T,7940 nM (active)
same,Potency,Tov-21-G,10000 nM (active)
COc1ccc(CC2C(=O)NC(C)C(=O)N(C)C3Cc4ccc(cc4)Oc4cc(ccc4OC4OC(CO)C(O)C(O)C4O)CC(C(=O)NC(C)C(=O)NC(CCC(=O)O)C(=O)N2C)N(C)C3=O)cc1 (configuration not stated),outcome,HACAT,inactive [at 9.27 µM]
same,"activity change, negative = cytotoxicity",HeLa,-13.7% [at 11.6 µM]
same,Potency,PA-1,7080 nM (active)
Cc1sc2c(c1C)C(c1ccc(Cl)cc1)=N[C@@H](CC(=O)Nc1ccc(O)cc1)c1nnc(C)n1-2,Potency,HEK293,390 nM (active)
same,outcome,HACAT,inactive [at 9.27 µM]
same,"activity change, negative = cytotoxicity",C33A,-1.06% [at 11.6 µM]
same,"activity change, negative = cytotoxicity",Hek293T,-11.9% [at 11.6 µM]
same,Potency,SKOV3,562 nM (active)
same,"activity change, negative = cytotoxicity",Tov112D,-20.5% [at 11.6 µM]
CC(C)(O)/C=C/C(=O)[C@](C)(O)[C@H]1[C@H](O)C[C@@]2(C)[C@@H]3CC=C4[C@@H](C[C@H](O)C(=O)C4(C)C)[C@]3(C)C(=O)C[C@]12C,Potency,HEK293,709 nM (active)
same,Potency,NIH3T3,3170 nM (active)
same,Potency,C33A,inactive
same,Potency,CAOV3,398 nM (active)
same,Potency,HeLa,2510 nM (active)
same,Potency,PA-1,2510 nM (active)
same,Potency,SKOV3,794 nM (active)
same,Potency,Tov-21-G,1260 nM (active)
CCCCCn1cc(C(=O)C2C(C)(C)C2(C)C)c2ccccc21,Potency,[1],inactive
same,max response,NIH3T3,-0.489%
same,outcome,HACAT,inactive
same,Potency,C33A,inactive
same,Potency,CAOV3,inactive
same,Potency,Es-2,inactive
same,Potency,HeLa,inactive
same,Potency,Hek293T,inactive
same,Potency,PA-1,inactive
same,Potency,Tov-21-G,inactive
same,Potency,Tov112D,inactive
C[C@H]1CN(Cc2ccc(CC(=O)N3CCC(Nc4cccc(F)c4)CC3)cc2)CCN1,Potency,[1],12000 nM (active)
same,Potency,HEK293,18400 nM (active)
same,Potency,NIH3T3,20600 nM (active)
same,Potency,C33A,inactive
same,Potency,CAOV3,inactive
same,Potency,Es-2,inactive
same,Potency,HeLa,inactive
same,Potency,Hek293T,inactive
same,Potency,PA-1,inactive
same,Potency,SKOV3,inactive
same,Potency,Tov-21-G,inactive
same,Potency,Tov112D,inactive
CCOC(=O)C1(CCc2ccccc2)CCN(Cc2ccc(NC(C)=O)cc2)CC1,Potency,[1],2130 nM (active)
same,max response,NIH3T3,-0.351%
same,Potency,C33A,inactive
same,Potency,CAOV3,inactive
same,Potency,Es-2,inactive
same,Potency,HeLa,inactive
same,Potency,Hek293T,inactive
same,Potency,PA-1,inactive
same,Potency,SKOV3,inactive
same,Potency,Tov-21-G,inactive
same,Potency,Tov112D,inactive
C=C(CO)[C@@]12O[C@@H]1[C@@]1(C)C(=CC2=O)CC[C@@H](O)[C@@H]1C,Potency,HEK293,23100 nM (active)
same,Potency,NIH3T3,7310 nM (active)
same,outcome,HACAT,inactive
CC(C)OC(=O)c1ccnc2cc(C(OCCN3CCCCC3)c3ccccc3Cl)sc12 (configuration not stated),outcome,HACAT,inactive
same,Potency,C33A,inactive
same,Potency,Es-2,inactive
same,Potency,HeLa,inactive
same,Potency,Hek293T,inactive
same,Potency,PA-1,inactive
same,Potency,SKOV3,inactive
same,Potency,Tov-21-G,inactive
same,Potency,Tov112D,inactive
CCOC(=O)c1ccnc2cc(C(OCCN3CCCCC3)c3ccccc3Cl)sc12 (configuration not stated),outcome,HACAT,inactive
same,Potency,CAOV3,inactive
Cc1ncc(OC[C@@]2(c3cccc(F)c3)C[C@H]2C(=O)Nc2ccc(F)cn2)c(C)n1,Potency,[2],inactive
same,Potency,[3],inactive
same,max response,HEK293,4.45%
same,outcome,NIH3T3,inactive
same,outcome,HACAT,inactive
C/C=C(/C)C(=O)O[C@H]1[C@@H]2[C@H](C)C(=O)O[C@@H]2C[C@@H](C)[C@@H]2C=CC(=O)[C@]21C,max response,HEK293,-117%
same,Potency,Tov-21-G,inactive
C[C@@H]1Cc2c(Cl)cc(C(=O)N[C@@H](Cc3ccccc3)C(=O)O)c(O)c2C(=O)O1,max response,NIH3T3,-8.41%
same,outcome,HACAT,inactive
same,Potency,C33A,inactive
same,Potency,CAOV3,inactive
same,Potency,HeLa,inactive
same,Potency,SKOV3,inactive
same,Potency,Tov-21-G,inactive
